In ChEMBL document CHEMBL3433997, “St. Jude Leishmania screening dataset” (2016):

How the values were obtained:
Format in all cases: functional
[1] = biological target: Solute carrier family 2, facilitated glucose transporter member 1 (Homo sapiens) (UniProt P11166); assay: ST_JUDE_LEISH: Cytotoxicity at 2uM final concentration against transgenic Leishmania Mexicana promastigotes LmGLUT1 that are glucose transport deficient and complemented with the human glucose transporter GLUT1. Activity is measured by DNA content using SYBR green in vitro
Chain of Solute carrier family 2, facilitated glucose transporter member 1 (Homo sapiens) (P11166 whole entry): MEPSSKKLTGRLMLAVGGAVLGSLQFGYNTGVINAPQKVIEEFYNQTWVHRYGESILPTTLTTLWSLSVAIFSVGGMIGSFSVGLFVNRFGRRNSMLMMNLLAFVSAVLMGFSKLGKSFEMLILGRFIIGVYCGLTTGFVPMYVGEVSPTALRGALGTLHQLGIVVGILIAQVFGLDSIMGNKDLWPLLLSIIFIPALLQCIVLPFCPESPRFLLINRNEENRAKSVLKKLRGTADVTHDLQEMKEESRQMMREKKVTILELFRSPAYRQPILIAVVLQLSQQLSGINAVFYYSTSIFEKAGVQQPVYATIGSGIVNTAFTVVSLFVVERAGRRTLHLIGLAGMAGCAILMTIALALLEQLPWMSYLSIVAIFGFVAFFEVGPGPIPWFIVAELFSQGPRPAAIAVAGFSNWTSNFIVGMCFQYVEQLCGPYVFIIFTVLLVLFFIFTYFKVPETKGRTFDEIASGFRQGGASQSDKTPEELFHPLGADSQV

[2] = biological target: Hexose transporter 1 (Plasmodium falciparum) (UniProt O97467); assay: ST_JUDE_LEISH: Cytotoxicity at 2uM final concentration against transgenic Leishmania Mexicana promastigotes LmPfHT that are glucose transport deficient and complemented with the Plasmodium falciparum hexose transporter. Activity is measured by DNA content using SYBR green in vitro
[3] = biological target: Glucose transporter (Leishmania mexicana) (UniProt O61059); assay: ST_JUDE_LEISH: Cytotoxicity at 2uM final concentration against transgenic Leishmania Mexicana promastigotes LmGT2 that are glucose transport deficient and complemented with the L. Mexicana glucose transporter 2. Activity is measured by DNA content using SYBR green in vitro

| Compound | inhibition [1] [%] | inhibition [2] [%] | inhibition [3] [%] |
| --- | --- | --- | --- |
| CNC(=O)C1Cc2c([nH]c3ccc(Cl)cc23)C2(CCN(CCc3ccccc3)CC2)N1 (stereo unspecified) | 3.32 | 0.71 | -2.87 |
| CC1CCC2(CC1)N=C(N)N=C(N)N2OCc1cc2ccccc2c2ccccc12 (stereo unspecified) | 3.83 | 2.5 | 2.97 |
| CN1CCCC1CNS(=O)(=O)c1ccc(C(=O)NCC2CC2)cc1 (stereo unspecified) | 1.51 | 2.45 | 1.36 |
| CCCCc1ccc(-c2ccc3[nH]c(C)c(Br)c(=O)c3c2)cc1 | 3.02 | 3.88 | 2.44 |
| COc1cccc(OC)c1C(=O)Nc1cccc(-c2nn3ccccc3c2-c2ccnc(Nc3cccc(F)c3)n2)c1 | 6.78 | 9.03 | 4.91 |
| Cc1cccn2c(=O)c3cc(C(=O)NCc4cccnc4)c(=N)n(CCc4ccccc4)c3nc12 | 3.35 | 4.08 | 1.6 |
| CCN(CC)CCN(Cc1ccc(-c2ccc(C(F)(F)F)cc2)nc1)C(=O)Cn1c(SCc2ccc(F)cc2)nc(=O)c2sccc21 | 1.92 | 1.65 | 1.84 |
| CN(c1ccc2c(c1)nc(NCc1ccccc1)n2C)c1ccnc(Nc2ccc(CS(C)(=O)=O)cc2)n1 | 4.69 | 1.86 | 3.22 |
| NC(=O)N1CCN(Cc2ccc(Br)cc2)CC1 | 0.39 | 1.05 | 1 |
| N#Cc1cccc(NC(=O)c2cccc(S(=O)(=O)NC3CCN(CC4CCCCC4)C3)c2)c1 (stereo unspecified) | 0.54 | 1.11 | 3.37 |
| COc1ccc(Cl)cc1N1CCN(CCCNC(=O)c2ccc(-c3nc4cc(Cl)c(F)cc4[nH]3)s2)CC1 | 6.45 | 5.41 | 2.06 |
| CCNc1cc(C)nc(Nc2ccccc2)n1 | 15.2 | 5.92 | 3.47 |
| N#Cc1ccc(C(=O)Nc2ccc(Cl)c(N3CCN(CCc4ccccc4)CC3)c2)cc1 | 8.77 | 7.95 | 7.85 |
| COc1ccc(C(=O)Nc2ccc(-c3nc4cc(C)ccc4[nH]3)cc2)cc1OC | 3.99 | 2.08 | 3.84 |
| O=C(Nc1ccc2nc3n(c(=O)c2c1)CCCCC3)C(=O)N1CCN(c2ccc(F)cc2)CC1 | 7.33 | 9.84 | 7.95 |
| CCc1c(C)nc(-n2nc(C)cc2NC(=O)C2c3ccccc3Oc3ccccc32)[nH]c1=O | -0.64 | -0.55 | 3.35 |
| Cc1[nH]c(C)c([N+](=O)[O-])c(=O)c1-c1ccc(Oc2ccccc2)cc1 | -1.81 | 0.5 | -1.98 |
| Cc1cccc2nc(-c3cccc(-c4ccc(NC(=O)C5CCN(C)CC5)cc4)c3)[nH]c12 | 5.38 | 2.27 | 7.2 |
| CC(=O)c1sc(NC(=O)Nc2ccc(C)cc2C)nc1C | 14 | 8.74 | 3.63 |
| CC(C)c1ccc(NC(=O)c2ccc(CN3CCCN(Cc4cccc(Cl)c4)CC3)cc2)cc1 | 0.69 | 1.46 | 1.59 |
| CN1CCN(c2ccc(Cl)cc2NC(=O)C2COc3ccccc3O2)CC1 (stereo unspecified) | 0.88 | 1.77 | -1.34 |
| FC(F)(F)c1ccc2[nH]ccc(=NN=Cc3ccccc3Cl)c2c1 | 2.85 | 1.66 | 1.62 |
| O=C(NCC(CCN1CCC(c2c[nH]c3ccccc23)CC1)c1ccccc1)Nc1ccc(Cl)c(Cl)c1 (stereo unspecified) | 5.74 | 2.72 | 2.16 |
| CC(=NNC(S)=NCCc1ccccc1)c1ccccn1 | 57.4 | 68 | 23.6 |

| Compound | inhibition [1] [%] | inhibition [2] [%] | inhibition [3] [%] |
| --- | --- | --- | --- |
| CN(C)CCCNCCS(=O)(=O)c1cccc(Nc2ccc(-c3cccc(N(C)C)c3)cn2)c1 | 1.72 | 1.88 | 1.78 |
| Cc1[nH]c2ccc(C#N)cc2c(=O)c1Br | 2.13 | 1.62 | 1.31 |
| COc1ccc(OCC(O)CN(Cc2ccccc2OC)C(=O)Nc2ccc(Br)cc2)cc1 (stereo unspecified) | 6.41 | 4.6 | 1.1 |
| O=c1cc(NCCCNCc2cccc3c2OC(F)(F)O3)[nH]c2ccccc12 | 2.3 | 1.38 | 1.85 |
| Cc1cc(=NN=Cc2ccccn2)c2cc(C(F)(F)F)ccc2[nH]1 | -0.43 | -1.03 | -1.17 |
| Cc1ccc(Oc2c(-c3ccccc3CN3CCCC3CN(C)C)cnn(C)c2=O)cn1 (stereo unspecified) | 6.33 | 4.63 | 5.57 |
| c1ccc(CNc2nc(NCCN3CCCCC3)nc3ccccc23)cc1 | 10.2 | 11.1 | 4.27 |
| COc1ccc(CC(C)CON2C(N)=NC(N)=NC2(C)C)cc1 (stereo unspecified) | 4.07 | 4.35 | 4.04 |
| Cc1[nH]c(C)c(-c2ccc(-c3ccccc3C(F)(F)F)nc2)c(=O)c1Br | 2.64 | 3.67 | 0.55 |
| COc1ccc(C(=O)C2CC2CN(C)CCC(O)c2ccc(Cl)c(Cl)c2)cc1 (stereo unspecified) | 1.1 | 1.11 | 4.55 |
| Cc1noc(C)c1-c1cccc(CNCc2ccc(-c3ccc(-c4nc5cc(C(F)(F)F)ccc5[nH]4)cc3)cc2)c1 | 5.36 | 4.54 | 4.2 |
| CCc1ccc2c(c1O)CCN(C)C2Cc1ccccc1Cl (stereo unspecified) | 8.14 | 5.29 | 11.8 |
| COCC(=O)N(Cc1ccccc1-c1cccc(CNCc2ccc3c(c2)OCO3)c1)C1CCN(Cc2ccccc2)CC1 | 0.4 | 1.22 | 1.77 |
| CC(C)Cc1csc(NC(=O)C=Cc2ccco2)c1C(=O)O | -0.28 | 0.8 | -0.08 |
| NC(=O)c1cccc(Nc2nccc(Nc3ccc(Oc4ccc5ccccc5c4)cc3)n2)c1 | 5.67 | 4.45 | 0.97 |
| Oc1cccc(Nc2nc(NCc3ccco3)c3ccccc3n2)c1 | 19.6 | 12.2 | 4.1 |
| CS(=O)(=O)Nc1ccc(-c2ccc3ccnc(N)c3c2)cc1 | 7.57 | 7.12 | 6.67 |
| CC1CCCCN1CCCNC(=O)c1cccc(-c2cc3cc(Cl)c(Cl)cc3[nH]2)c1 (stereo unspecified) | 3.16 | 3.02 | 4.99 |
| COc1ccc(-c2cc3ncnc(N4CCN(CCN5CCCC5)CC4)c3s2)cc1 | 2.34 | 0.99 | 0.9 |
| COc1c(C2CCN(CCCCNC(=O)c3ccc(-c4ccc(Cl)cc4)c(O)c3)CC2)ccc2c1CCCC2 | 2.96 | 2.6 | 0.11 |
| COc1ccc2ncn(-c3ccc(C(N)=O)c(OCc4ccccc4C(F)(F)F)c3)c2c1 | -0.54 | -1.32 | -3.42 |
| O=C(NCc1ccc(F)cc1)c1cnc(N2CCN(c3ccncc3)CC2)c(Cl)c1 | 22.7 | 11.6 | 5.45 |
| O=C(Cc1ccc[n+]([O-])c1)Nc1ccc(-c2cccc(-c3nc4cc(C(F)(F)F)ccc4[nH]3)c2)cc1 | 1.49 | 1.61 | -0.42 |
| CCCC1(NC[C@@H](O)[C@H](Cc2ccccc2)NC(=O)c2cc(NCC)cc(N3CCCCS3(=O)=O)c2)CCCC1 | 4.97 | 5.31 | 3.48 |

| Compound | inhibition [1] [%] | inhibition [2] [%] | inhibition [3] [%] |
| --- | --- | --- | --- |
| Cc1cccc(CC2CC(=O)N(c3ccc([N+](=O)[O-])cc3)C2=O)c1 (stereo unspecified) | 7.63 | 7.62 | 7.64 |
| O=C(NCc1ccc(C(=O)N2CCC(N3CCCCC3)CC2)cc1)c1cc(-c2cccc(C(F)(F)F)c2)ccc1O | 7.73 | 6.4 | 7.14 |
| COc1ccc2[nH]cc(C3CCN(CCCCNC(=O)c4ccc(NC(=O)c5ccc(Cl)cc5)cc4)CC3)c2c1 | 4.59 | 4.04 | 5.72 |
| CCn1c2c(c(=N)c3ccccc31)CCC2 | -0.78 | -2.72 | -1.61 |
| CC(=O)Nc1nc(C(=O)Nc2ccc(-c3cccc(-c4nc5cc(F)ccc5[nH]4)c3)cc2)cs1 | 2.47 | 2.89 | 3.35 |
| COc1ccccc1CNc1ccnc(NCCc2cccc(C(F)(F)F)c2)n1 | 7.85 | 8.92 | 2.54 |
| CCc1ccc(NC(=O)C=NNC(=N)N)cc1 | 1.51 | 1.46 | 1.17 |
| Cc1ccc(C(=O)Nc2ccc(Nc3ccnc4cc(-c5ccccn5)ccc34)cc2O)cc1 | 7.39 | 10 | 4.76 |
| COC(=O)COc1cc(C(=O)NCCCCN2CCC(c3ccc4c(c3OC)CCCC4)CC2)ccc1-c1ccc(Cl)cc1 | 3.39 | 2.65 | 1.4 |
| CCCC(C)Nc1nc(C)cc(N[C@@H](Cc2ccccc2)C(=O)NCc2ccc(C)cc2)n1 (stereo partly specified) | 9.97 | 9.09 | 4.86 |
| Cc1ccc2nc3c(cc(C(=O)NCCc4ccccc4)c(=N)n3CCCOC(C)C)c(=O)n2c1 | -0.01 | 0.31 | -1.76 |
| N#Cc1cccc(C(O)C2CN(CCC3CCCCC3)CCC2(O)c2ccccc2)c1 (stereo unspecified) | -1.82 | -0.13 | 2.48 |
| CCNc1cc(C(=O)N[C@@H](Cc2ccccc2)[C@H](O)CN[C@H](C)C(C)(C)C)cc(N2CCCCS2(=O)=O)c1 | 2.2 | 1.95 | 2.33 |
| O=C(NCc1cccc(F)c1)Nc1cccc(-c2ccc(-c3nc4cc(F)ccc4[nH]3)cc2)c1 | 2.2 | 3.53 | 6.86 |
| COCCN1CCN(Cc2cccc(-c3ccc(-c4nc5ccccc5[nH]4)cc3)c2)CC1 | 0.45 | -3.13 | -1.36 |
| C=CCOC1OC(COC(c2ccccc2)(c2ccccc2)c2ccccc2)C(OC(C)=O)C(OC(C)=O)C1NC(C)=O (stereo unspecified) | 1.33 | 1.07 | 0.34 |
| Cc1cccc2nc(-c3ccc(-c4cccc(C(=O)NCCN5CCCC5)c4)s3)[nH]c12 | 10.1 | 10.7 | 9.13 |
| O=C(NC1CCCCN(Cc2ccc3c(c2)OCCO3)C1)c1cc(-c2ccccc2F)cs1 (stereo unspecified) | 12.7 | 16.4 | 12.8 |
| CC(C)(CNCc1cc(Cl)cc(Cl)c1)c1nc(-c2ccnc(N)n2)c(-c2ccc(Cl)c(O)c2)[nH]1 | -0.09 | 0.95 | 2.11 |
| O=S(=O)(NCCN1CCCC1)c1ccc(-c2cccc(CNC3Cc4ccccc4C3)c2)s1 | 13.9 | 13.6 | 5.84 |
| CCNc1cc(C(=O)N[C@@H](Cc2ccccc2)[C@H](O)CNC2C3CC4CC(C3)CC2C4)cc(N2CCCCS2(=O)=O)c1 (stereo partly specified) | 0.69 | 0.88 | -1.02 |
| COc1cccc(-c2cccc(NC(=O)C3CCN(Cc4ccc(O)cc4)CC3)c2)c1 | 0.86 | 0.59 | -5.2 |
| CCOc1ccc(-c2nonc2NC(=O)c2ccc(F)cc2)cc1OCC | -2.77 | 2 | 1.5 |
| COc1cc([N+](=O)[O-])ccc1NC(=O)c1cc(Cl)ccc1O | 7.76 | 6.83 | 7.02 |
